Experimental findings from PubChem BioAssay (NCI) are described below.

The panel holds about 83,000 compounds, 20% with a hit somewhere; the sample as a whole holds those more often.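 Method: cells in 96-well plates; compound added at one concentration; 48 h incubation; percent growth measured; values under 10 scored active.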 The source made the active and inactive calls.

This assay has as its system HOP-62 NSCLC. Put plainly: NCI-60 one-dose screen, 48 h (100 = growth as untreated, 0 = no growth, -100 = all killed). The settings on record: 10 µM unless noted. The method, then:
Growth inhibition of the HOP-62 human Non-Small Cell Lung tumor cell line is measured as a screen for anti-cancer activity. Cells are grown in 96 well plates and exposed to the test compound for 48 hours. Compounds are tested at a single concentration, which is 10^-5 M for most compounds. The reported endpoint is percent growth (GI% or GIPRCNT), where numbers from 0 - 100% represent growth inhibition, and numbers from -100% - 0 represent cell death. For example, a value of 40 represents 60% growth inhibition. A value of 0 means no net growth occurred over the course of the experiment. A value of -40 indicates 40% of cells at the beginning of the experiment died by the end of the experiment. A value of -100 means all cells are dead at the end of the experiment.
NCI-60 Human Tumor Cell Lines Screen was performed using the standard one-dose NCI protocol, which is described in more detail at https://dtp.cancer.gov/discovery_development/nci-60/default.htm.
Compounds with GIPRCNT values below 10 were considered active. Activity score was based on GIPRCNT using the following formula: […]
Score is 0 for GIPRCNT values of 100 or above, 50 for GIPRCNT values of 0, and 100 for GIPRCNT values of -100.
`COc1ccc(C2C=C(c3ccc(Cl)cc3)N=C3SC=CN32)cc1` (stereo not given): the growth was 108% (inactive).
For `Cc1cccc(C(=O)O)n1`, the growth was 106% (inactive).
Next, `COC(=O)C(CCC(=O)CCl)N1C(=O)c2ccccc2C1=O` (stereo not given): 79.9% (inactive); `Cc1ccc(NC(=O)c2nc(S(C)(=O)=O)oc2-c2ccc(F)cc2)cc1Nc1ccc2ncn(C)c(=O)c2c1`: 100% (inactive).
Next, `c1ccc2c(c1)cnc1ccccc12`: 102% (inactive).
As to `Cc1cc(C)cc(Nc2cc(C)nc3nc(C(F)(F)F)nn23)c1`, the growth is 47.8% (inactive).
The result for `COc1ccc(-n2nc(C(=O)NCC(=O)Nc3nc4cc(OC)ccc4s3)c3ccccc3c2=O)cc1` reads -78.7% (active); that for `Cc1ccc(N=CNN=C(N)N)cc1`, 102% (inactive).
The result for `O=NN(CC(=O)NNc1ccccc1)CC(=O)NNc1ccccc1` reads 87.8% (inactive); that for `O=C1c2ccccc2C(=O)c2c1oc1ccc3ccccc3c21`, 108% (inactive); that for `COc1ccc(-c2[nH]nc(N)c2-c2cc(OC)c(OC)c(OC)c2)cc1`, 22% (inactive).
Next, `Nc1nc(N)c2cc(CNc3ccc(Cl)c(Cl)c3)ccc2n1`: 43.1% (inactive); `COc1cc(-c2n/c(=C\c3c(O)[nH]c4cc(Cl)ccc34)cc3c2=Nc2ccccc2-3)cc(OC)c1OC`: 23.3% (inactive); `COc1cccc2nc(Nc3cccc(NC(=O)c4ccc(N5CCN(C)CC5)c(C(F)(F)F)c4)c3)ccc12`: 18.2% (inactive).
`CC1=NOCC(=O)N1`: the growth was 105% (inactive).
Turning to `COc1ccc([C@@H]2[C@@H](Oc3ccccc3)C(=O)N2c2cc(OC)c(OC)c(OC)c2)cc1F`, the growth is 14% (inactive).
As to `Cc1nc2c(-c3cnc(N)nc3)nc(N3CCOCC3)nc2n1C(C)C`, the growth was -12.7% (active).
For the compound `COc1cc(NC(C)CCCN)c2ncccc2c1Sc1ccc(Cl)cc1` (stereo not given), the growth is 67.7% (inactive).
As for `O=C(Nc1cccc(Cl)c1)Nc1cc(C(F)(F)F)ccc1Cl`, the growth is 41.3% (inactive).
The result for `CCCCn1c(-c2ccc(F)cc2)nc2cc(OC)c(OC)cc2c1=O` reads -11.2% (active); that for `Cc1cc(N=Nc2ccc(-c3ccc(N=Nc4ccc(O)c(C(=O)O)c4)cc3)cc2)c(N)c(N=Nc2ccc(C(=O)O)cc2)c1N`, 99.7% (inactive).
Next, `CN(C)c1ccc(/C=N/Nc2nnc3n2N=C(c2ccc(Cl)cc2)CS3)cc1`: 104% (inactive); `COc1ccc(C2=Nn3c(nnc3-c3ccc(Cl)cc3N)SC2)cc1`: 103% (inactive); `Cn1c(=O)c2[nH]c(Cc3ccc4c(c3)OCO4)nc2n(C)c1=O`: 101% (inactive).
Take `Cc1ccc(NC(=O)c2[nH]c(SCCN(C)C)nc2-c2ccc(F)cc2)cc1Nc1ccc2ncn(C)c(=O)c2c1`: the growth is 58.5% (inactive).
The result for `c1ccc(C(Nc2ccccn2)(c2ccccc2)c2ccccc2)cc1` reads 99% (inactive); that for `COC(=O)CNS(=O)(=O)c1ccc2c(c1)Cc1cc(S(=O)(=O)NCC(=O)OC)ccc1-2`, 97.8% (inactive).
Next, `O=C1/C(=C\c2cccn2Cc2ccc(F)cc2)c2ccccc2N1c1c(Cl)cccc1Cl`: 92.1% (inactive).
As for `O=S(=O)(NCC[C@@H]1C[C@H]1c1ccc2ccccc2c1)c1ccc(C(F)(F)F)cc1`, the growth is 105% (inactive).
Next, `C=CCN(CCOC(=O)c1ccc([N+](=O)[O-])cc1)CCOC(=O)c1ccc([N+](=O)[O-])cc1`: 91.9% (inactive); `CCCOC(=O)C1c2cc3c(cc2CC(C)C1C(=O)OCCC)OCO3` (stereo not given): 95.3% (inactive); `O=C(Nc1ccc2[nH]c3ccccc3c2c1)c1ccccc1Cl`: 45.1% (inactive).
Next, `O=Cc1ccc2nc(C(Cl)(Cl)Cl)ccc2c1`: 104% (inactive); `CCOCC(O)(c1ccc(Cl)cc1)c1ccc(Cl)cc1`: 115% (inactive); `O=C(/C=C/c1ccccc1)C(Br)C(Br)c1ccccc1` (stereo not given): 12.5% (inactive).
Next, `FC(F)(F)C1=NNC(c2ccc3ccccc3c2)=NN1`: 106% (inactive); `Clc1ccc(Nc2ncnc3c2sc2ncccc23)c(Cl)c1`: 1.95% (active); `CC(C)CC(NC(=O)OCC1c2ccccc2-c2ccccc21)C(=O)O` (stereo not given): 103% (inactive).
As for `Cc1nc2n[nH]c(N)c2nc1C`, the growth was 104% (inactive).
Next, `COc1ccc(C(=O)C(CN(C)C)c2ccccc2)cc1` (stereo not given): 83.6% (inactive).
